# Reference: PubChem BioAssay AID463115 (University of Pittsburgh Molecular Library Screening Center, 2010)
# In all, about 220,000 compounds went through this assay and about 130 (0.059%) were called active. Only a selection was taken, and actives are over-represented in it overall. A number with no mark means an inactive call. Cut-off read from the data, not from the text of the source: active = inhibition above about 25%; inactive = the rest.
# Target: Furin (Homo sapiens) (UniProt P09958)
# Assay: human furin inhibitors, primary screen, biochemical, fluorescence intensity (AID 463115)
# Settings: purified furin, fluorogenic substrate cleavage, stronger effect = higher value; at 30 µM unless noted
# Chain of Furin (Homo sapiens) (P09958 108-714 limits assumed): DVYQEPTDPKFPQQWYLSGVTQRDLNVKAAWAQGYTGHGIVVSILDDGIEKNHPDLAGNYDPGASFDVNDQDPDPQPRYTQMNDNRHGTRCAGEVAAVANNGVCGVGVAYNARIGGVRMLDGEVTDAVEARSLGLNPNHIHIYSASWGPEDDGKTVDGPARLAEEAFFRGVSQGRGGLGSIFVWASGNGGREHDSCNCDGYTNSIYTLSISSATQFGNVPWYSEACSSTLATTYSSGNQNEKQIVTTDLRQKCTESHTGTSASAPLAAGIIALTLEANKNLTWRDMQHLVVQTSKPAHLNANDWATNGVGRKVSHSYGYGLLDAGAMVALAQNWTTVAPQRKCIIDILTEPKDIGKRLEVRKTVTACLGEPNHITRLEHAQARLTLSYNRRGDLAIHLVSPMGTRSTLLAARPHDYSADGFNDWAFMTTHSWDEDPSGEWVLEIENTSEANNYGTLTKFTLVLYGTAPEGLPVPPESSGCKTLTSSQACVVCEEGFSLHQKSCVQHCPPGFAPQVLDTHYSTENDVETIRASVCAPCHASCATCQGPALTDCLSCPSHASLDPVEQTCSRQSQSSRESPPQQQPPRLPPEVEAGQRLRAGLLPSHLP
row,SMILES,inhibition
1,CCOn1c(=O)c(=O)n(O)c2ccccc21,-4.13%
2,CCn1c(=O)c([N+](=O)[O-])c(NCc2ccc3c(c2)OCO3)c2ccccc21,-12.9%
3,CC12CN3CCN(CC(C3)/C1=N\NC(=O)c1ccccc1N)C2,-14.7%
4,CSc1ccccc1-c1nnc(-c2ccc(Cl)cc2)o1,-17.9% [at 20 µM]
5,Cc1nnsc1C(=O)N/N=C/c1cccc(C(F)(F)F)c1,0.985%
6,CCCc1c(C(=O)O)cnn1-c1ccc(Cl)cc1,-33.8%
7,O=C(CSc1nc2ccc([N+](=O)[O-])cc2[nH]1)c1ccc(Cl)cc1,-10.5%
8,Cc1cc(Cl)c(S(=O)(=O)N(C)C)cc1OCC(N)=O,-12.9% [at 20 µM]
9,CSc1nc(C)nc(C2CC2)c1C#N,-16.6%
10,CSc1ccc(C#N)cc1NC(=O)c1ccc(Cl)cc1,-25.3% [at 20 µM]
11,O=C(Nc1cccnc1)c1cc2cc(Br)ccc2oc1=O,-18%
12,Clc1ccc(C[n+]2cc(-c3ccccc3)n3c2CCC3)cc1,-20.2%
13,CC(NC(=O)Nc1ccccc1)C(c1cccs1)N1CCN(c2ccccc2)CC1 (stereo unspecified),-13.8%
14,CCOC(=O)c1nnn2c1nc(N1CCN(c3ccccc3)CC1)c1ccccc12,-23.3%
15,CCc1cc(Br)ccc1NC(=O)C1CCCO1 (stereo unspecified),-9.19% [at 20 µM]
16,O=C(NC1CCN(Cc2ccccc2)CC1)c1cc(Br)c(Br)[nH]1,-27.8%
17,CC(C)Oc1ccccc1C(=O)NC(CO)C(=O)O (stereo unspecified),-21.8%
18,Cc1cc2nc(-c3ccc(NC(=O)c4cccnc4)cc3)oc2cc1C,-16%
19,NNc1nc2c(Cl)cccc2s1,-15.9%
20,CC(C)CCN1CCN(Cc2ccc(C(F)(F)F)cc2)CC1CCO (stereo unspecified),-11.2%
21,COc1ccc2c(CC(=O)OCC(=O)Nc3ccccc3[N+](=O)[O-])coc2c1,-10.8%
22,CCC(C)(C)NC(=O)C(c1cccc(OC)c1OC)N(CC(C)C)C(=O)CCC(=O)Nc1cc(C)on1 (stereo unspecified),-14.8%
23,CN(C)/N=C/c1cn(-c2ccccc2)nc1-c1cccnc1,1.34%

row,SMILES,inhibition
1,CC(NC(=O)C(C)(C)C)C(c1cccs1)N1CCN(Cc2ccccc2)CC1 (stereo unspecified),-27.5%
2,COC(=O)C1=C(N)Oc2c(oc(CO)cc2=O)C1c1c(F)cccc1Cl (stereo unspecified),-27.8%
3,C=CCn1c(C(C)NC(=O)CC)nc2ccccc21 (stereo unspecified),-10.5% [at 20 µM]
4,CCN(CC)c1ccc(NC(=O)C2CCC(CNc3c(N4CCCC4)c(=O)c3=O)CC2)c(C)c1 (stereo unspecified),-28.8%
5,CC1=NN(C(=O)Cc2ccc(C)cc2)C(O)(c2cccnc2)C1 (stereo unspecified),-14% [at 20 µM]
6,O=C(O)Cc1csc(NC(=O)CSc2nnnn2-c2ccc(O)cc2)n1,-27.1%
7,CCOC(=O)CCCNC(=O)COC(=O)c1cc(Br)c(Br)s1,-22.9%
8,CCOc1ccc(Oc2nc(C)cc(OC)n2)nn1,-13.8%
9,Cc1nn(C)cc1C(=O)Nc1ccccc1Br,-17.2%
10,Cn1c(=O)c2c(ncn2CC(COCc2ccccc2Cl)OCc2ccccc2Cl)n(C)c1=O (stereo unspecified),-9.34% [at 20 µM]
11,COc1ccccc1N1CCN(/N=C\C(Br)=C\c2ccccc2)CC1,-19%
12,CCC(=O)Nc1sc(C(=O)Nc2ccccc2)c(C)c1C(=O)OC,-21.3%
13,CC(=O)c1sc(NC(=O)c2ccc(C)cc2)nc1C,26.4% [at 20 µM] (active)
14,CN(C)c1ccnc2sc3c(=O)n(-c4ccc(Cl)cc4)cnc3c12,-7.85% [at 20 µM]
15,COc1cc(C)c(S(=O)(=O)N2CCOCC2)c(C)c1C,-15.3%
16,CC(=O)c1sc(NC(=O)c2cccc3ccccc23)nc1C,-10.7% [at 20 µM]
17,O=C(NC1CCN(Cc2ccccc2)CC1)c1c(F)cccc1F,-12.2%
18,O=C(O)C1C2CC2CN1C(=O)c1ccc(Cl)cc1Cl (stereo unspecified),-14.1%
19,CCCCNC(=O)N1CCN(S(C)(=O)=O)CC1,-17.1%
20,O=C(C1=C[C@H](c2coc3ccccc3c2=O)C[C@H](OCc2ccc(CO)cc2)O1)N1CCN(Cc2ccccc2)CC1,-22.1%
21,CC1=C(C)CC(C(=O)NC(C)CCc2ccccc2)C(C(=O)O)C1 (stereo unspecified),-15%
22,S=c1[nH]nc(NCCc2ccccc2)s1,-19.4%
23,CNC(=O)c1[nH]cnc1C(=O)N[C@@H](CC(C)C)C(=O)OCc1ccccc1,-29.8%
